# In all, about 150,000 compounds went through this assay and about 1,000 (0.67%) were called active. Cut-off read from the data, not from the text of the source: active = % elongation below about 90%; inactive = the rest, inconclusive results apart. Many of the other results were omitted from the sample, so actives are more common in it than they were.
# Target: Genome polyprotein (Poliovirus type 1 (strain Mahoney)) (UniProt P03300)
# Experiment: inhibitors of poliovirus polymerase RNA elongation – biochemical, fluorescence polarization, total intensity, primary screen (AID 588519); for z-score: compound at 16.7 µg/mL
# Settings: stronger effect = lower value; for % elongation: compound at 16.7 µg/mL; for z-score: measured here: FP z-score
# [1] = measured here: total intensity read-out
# Sequence of Genome polyprotein (Poliovirus type 1 (strain Mahoney)) (P03300 1749-2209 limits assumed): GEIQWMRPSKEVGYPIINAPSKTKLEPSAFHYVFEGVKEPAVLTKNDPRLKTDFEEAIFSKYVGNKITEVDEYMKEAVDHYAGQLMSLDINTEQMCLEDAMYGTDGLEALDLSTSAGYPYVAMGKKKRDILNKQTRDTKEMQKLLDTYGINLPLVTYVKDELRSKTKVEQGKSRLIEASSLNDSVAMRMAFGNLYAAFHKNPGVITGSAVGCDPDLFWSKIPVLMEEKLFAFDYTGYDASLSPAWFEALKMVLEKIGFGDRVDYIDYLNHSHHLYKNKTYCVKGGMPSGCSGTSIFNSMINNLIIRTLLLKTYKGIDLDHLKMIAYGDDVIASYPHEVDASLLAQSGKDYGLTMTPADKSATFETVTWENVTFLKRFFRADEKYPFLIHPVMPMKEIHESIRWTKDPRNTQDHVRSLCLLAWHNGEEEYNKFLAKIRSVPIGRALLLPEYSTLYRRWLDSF
Compound,% elongation,z-score,% elongation [1]
O=C(Nc1sc2c(c1C(=O)NCCc1ccccc1)CCC2)c1ccco1,103% (inactive),0.4,105%
N#CC(=C1C(=O)c2ccccc2C1=O)c1nc2ccccc2[nH]1,80% (active),-2.3,88%
Nc1[nH]c(=S)sc1C(=O)Nc1nccs1,70% (active),-3.3,75%
O=C(O)/C=C/c1ccc2c(c1)OCCO2,102% (inactive),0.1,99%
CCCc1nc2c3ccccc3ncn2n1,105% (inactive),0.4,113%
O=C(CSc1nc2c(c(=O)[nH]1)CN(Cc1ccc(F)cc1)CC2)Nc1ccccc1Cl,-15% (active),-8.9,19%
Cc1cc(C)c2nc3nc(C)cc(C)c3c(N)c2c1,90% (active),-2.4,76%
O=C(CNc1ccccc1N1CCCCC1)N1CCc2ccccc21,102% (inactive),0.1,94%
CCCC(=O)Nc1ccc(C(=O)CSc2nnc(Cc3ccccc3)o2)cc1,106% (inactive),0.3,106%
O=C(COC(=O)C1CCC(=O)N1)Nc1nc(-c2ccccc2)cs1 (stereo unspecified),101% (inactive),-0.2,104%
CCn1c(=O)cc(O)c2ccccc21,115% (inactive),1.3,123%
Cc1cc(C)c2nc(-c3ccco3)cc(C(=O)O)c2c1,96% (inactive),-1.9,93%
O=C1c2ccccc2C(=O)N1CCN1c2cccc3cccc(c23)S1(=O)=O,100% (inactive),0.1,101%
CCOC(=O)c1cnc2c(C)cc(C)cc2c1Nc1ccc(N2CCOCC2)cc1,107% (inactive),0.5,110%
Cc1ccc(CSc2oc(-c3cccs3)nc2S(=O)(=O)c2ccc(C)cc2)cc1,108% (inactive),0.8,109%
COc1cccc(CN2CCc3nc(SCC(=O)Nc4ccccc4)[nH]c(=O)c3C2)c1,107% (inactive),-0.1,111%
OC(c1nc2ccccc2[nH]1)C(O)C(O)C(O)c1nc2ccccc2[nH]1 (stereo unspecified),99% (inactive),-0.6,104%
CCOC(=O)c1cnc2c(C)cc(Cl)cc2c1NCCc1ccc(OC)c(OC)c1,104% (inactive),-0.4,104%
COc1cc(NC(=O)CN2CCN(S(=O)(=O)c3ccc(Br)cc3)CC2)cc(OC)c1,114% (inactive),1.5,102%
O=C(O)CCCN1C(=O)c2ccccc2Sc2ncccc21,101% (inactive),-0.2,105%
Cc1ccc(-n2c(C)cc(C(=O)CN3CC(C)OC(C)C3)c2C)cc1 (stereo unspecified),100% (inactive),-0.2,99%

Compound,% elongation,z-score,% elongation [1]
Clc1nc2ccccc2c(N2CCCCC2)c1CNC1CC1,104% (inactive),0.8,105%
Cc1ccc(Cl)cc1NC(=O)C(C)n1nnc2sc(-c3ccccc3)cc2c1=O (stereo unspecified),65% (active),-6.8,65%
COc1ccc(O)c(C(=O)c2cnn(C(=O)c3ccc4c(=O)n5c(nc4c3)CCC5)c2)c1,104% (inactive),0.1,108%
C=C(C)CNC(=S)N=Nc1c(O)n(C)c2ccccc12,98% (inactive),-0.4,101%
CCC(=O)c1cn(CC(=O)N2CCCC2)c2ccccc12,107% (inactive),0.5,109%
Cc1ccc2oc(=O)c3cc(C(=O)NC4CCCC4)sc3c2c1,104% (inactive),0.9,98%
O=C1CCCCCN1Cc1nnc(SCN2C(=O)c3ccccc3C2=O)n1-c1ccccn1,106% (inactive),0.4,100%
NS(=O)(=O)c1ccc(CCN(Cc2nc3ccsc3c(=O)[nH]2)Cc2nc3ccsc3c(=O)[nH]2)cc1,111% (inactive),1.1,110%
CC(=O)Nc1nc2ccccc2n1Cc1ccc(C)cc1,100% (inactive),-0.7,102%
CC(C)NC(=O)CCc1c[nH]c2ccccc12,62% (active),-4.7,68%
Cc1c(S(=O)(=O)O)oc2c1C(=O)C(=O)c1c-2ccc2c1CCCC2(C)C,87% (active),-1.4,88%
CCCCC(=O)Nc1sc2c(c1C#N)CCCC2,92% (inactive),-1.4,100%
C#CCN1CCS(=O)(=O)CC1,100% (inactive),-0.3,103%
COC(=O)CSc1nnc2c(n1)[nH]c1ccccc12,102% (inactive),0.2,108%
CCNC(=O)N1c2ccccc2Sc2ccccc21,101% (inactive),0.2,103%
Cc1ccc(S(=O)(=O)c2no[n+]([O-])c2S(=O)(=O)c2ccc(C)cc2)cc1,79% (active),-2.2,69%
CCOc1ccccc1CNC(=O)Cn1ncc2c([nH]c3ccccc32)c1=O,102% (inactive),-0.4,103%
C/C(=N\c1ccccn1)C1=C(O)c2ccccc2C1=O,98% (inactive),-1,97%
COc1cccc(NC(=O)CN(C)CC(=O)Nc2ccc3c(c2)CCC3)c1,100% (inactive),-0.4,101%
COC(=O)COc1ccc(CSc2nc3ccccc3c(=O)n2C)cc1,100% (inactive),-0.3,95%
O=C1c2ccccc2C(=O)C1c1ccc2ccccc2c1,93% (inactive),-1.3,92%
